GDH-TPI counter: GDH-TPI coupled enzyme inhibition counter-screen; GDH-TPI coupled enzyme counterscreen, NADH absorbance; inhibition, % at 4.8 µM; hit rate 1.2% among 360,000; in the data active means inhibition above about 30%;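 further: 0% = DMSO wells and 100% = wells lacking the enzyme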
Mtb FBA inh: inhibitors of M. tuberculosis fructose-bisphosphate aldolase | purified M. tuberculosis FBA, fluorescence read-out | AID 588726 | inhibition, % at 1 µM | P9WQA3 | hit rate 2.3% among 360,000; in the data active means inhibition above about 27%;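 further: 0% = vehicle and 100% = reference inhibitor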
Rv3671c inh: inhibitors of M. tuberculosis serine protease Rv3671c; inhibition, % at 5.96 µM; hit rate 0.048% among 320,000; in the data active means inhibition above about 38%;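 further: extracellular domain of Rv3671c used as enzyme; 0% = enzyme with DMSO and 100% = no enzyme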
PriA SSB inh: inhibitors of Klebsiella pneumoniae PriA binding to SSB C-terminal tail; AlphaScreen SSBct-PriA binding, biotinylated peptide; inhibition, % at 33 µM; hit rate 0.6% among 430,000; in the data active means inhibition mostly above about 37%, no sharp cut-off; inactive means mostly below about 20%;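 further: plate controls were negative control peptide for no effect and reference peptide for full effect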
Mtb bLac sens: beta-lactam sensitization of Mtb H37Rv | M. tuberculosis H37Rv growth with meropenem, percent inhibition | inhibition, % at 25 µM | hit rate 0.27% among 330,000 | AID 434955; call rule not given here;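 further: growth measured after seven days incubation then overnight dye step; 0% = bacteria only wells and 100% = bacteria with antibiotic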
UGM FP inh: blocks M. tuberculosis UGM enzyme; P9WIQ1; purified UGM, fluorescence polarization probe displacement; inhibition, % at 10 µM; hit rate 0.06% among 320,000; AID 504406; in the data active means inhibition above about 10%, passing the limit was not always enough
Target sequence (P9WIQ1 whole entry, looked up): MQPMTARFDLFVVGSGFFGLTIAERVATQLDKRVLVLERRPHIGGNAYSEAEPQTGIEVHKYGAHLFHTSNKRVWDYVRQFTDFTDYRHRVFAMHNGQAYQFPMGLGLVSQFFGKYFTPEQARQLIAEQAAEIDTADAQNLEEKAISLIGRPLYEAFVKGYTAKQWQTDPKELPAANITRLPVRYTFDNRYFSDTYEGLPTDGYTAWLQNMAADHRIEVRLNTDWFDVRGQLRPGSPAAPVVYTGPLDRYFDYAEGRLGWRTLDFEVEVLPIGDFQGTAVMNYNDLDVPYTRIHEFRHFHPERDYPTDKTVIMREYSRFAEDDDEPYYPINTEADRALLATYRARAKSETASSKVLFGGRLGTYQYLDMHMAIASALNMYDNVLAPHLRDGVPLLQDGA
The depositor's hits bear a star. The list is not random: actives were taken first. Their share in the collection is about 3.2%.

What do the screens show for `CCOCCCNc1nc2nc3ccc(C)cn3c(=O)c2cc1C(=O)NCC1CCCO1` (centres undefined)?
GDH-TPI counter: -8; Mtb FBA inh: active; Rv3671c inh: -1; PriA SSB inh: -10; Mtb bLac sens: 0; UGM FP inh: -3

How did CCCc1nnsc1C(=O)NCCn1ccnc1-c1ncccn1 do in these assays?
PriA SSB inh: 72*

Results for COc1ccc(/C=N/NC(=O)c2ccc3c(c2)OCO3)cc1 ?
GDH-TPI counter: 20; Mtb FBA inh: -6; Rv3671c inh: 2; Mtb bLac sens: 7; UGM FP inh: -1

How did N#Cc1nc(-c2cccs2)oc1NCC1CCCO1 (centres undefined) do in these assays?
GDH-TPI counter: 19; Mtb FBA inh: active; Rv3671c inh: 2; PriA SSB inh: -2; Mtb bLac sens: 4; UGM FP inh: 3

Results for COc1ccc(CNC(=O)c2cc(=O)c3cc(C)ccc3o2)cc1 ?
GDH-TPI counter: 4; Mtb FBA inh: 0; Rv3671c inh: -9; PriA SSB inh: -7; Mtb bLac sens: -7; UGM FP inh: 2

How did COc1ccccc1C1CCN(C(=O)c2ccccc2)CC1 do in these assays?
GDH-TPI counter: -4; Mtb FBA inh: 2; Rv3671c inh: 0; PriA SSB inh: -12; Mtb bLac sens: -5; UGM FP inh: 0

Results for COc1ccc(COc2cc(-c3cccc(OC)c3)nc3ccc(N)cc23)cc1 ?
GDH-TPI counter: 4; Mtb FBA inh: 54*; Rv3671c inh: -4; PriA SSB inh: -5; Mtb bLac sens: 73; UGM FP inh: -1

How did FC(F)(F)c1ccc(CSc2nccn2-c2ccccc2)cc1 do in these assays?
GDH-TPI counter: -6; Mtb FBA inh: 3; Rv3671c inh: 12; PriA SSB inh: 48*; Mtb bLac sens: 5; UGM FP inh: 1

What do the screens show for `Cc1cccc(CN2C(=O)N/C(=C/c3cc(C)n(-c4cc(C)ccn4)c3C)C2=O)c1`?
GDH-TPI counter: 31*; Mtb FBA inh: 1; Rv3671c inh: 14; PriA SSB inh: 6; Mtb bLac sens: 0; UGM FP inh: -1

How did Cc1c(C(=O)N/N=C/c2cccnc2)sc(N)c1C#N do in these assays?
GDH-TPI counter: 31*; Mtb FBA inh: 2; Mtb bLac sens: 4; UGM FP inh: -2

What do the screens show for `CC(C)CN(Cc1c(O)ccc2c3c(c(=O)oc12)CCC3)CC(C)C`?
GDH-TPI counter: 9; Mtb FBA inh: active; Rv3671c inh: 3; PriA SSB inh: 2; Mtb bLac sens: 4; UGM FP inh: 0

What do the screens show for `CCN=c1scc(C)n1/N=C/c1cc(Br)c(O)c(OC)c1`?
GDH-TPI counter: 32*; Mtb FBA inh: 0; Rv3671c inh: 1; Mtb bLac sens: 0; UGM FP inh: -1

What do the screens show for `CC(C)OC(=O)c1cc(C(=O)c2cc(F)ccc2O)coc1=N`?
GDH-TPI counter: 36*; Mtb FBA inh: 5; Rv3671c inh: -10; PriA SSB inh: 0; Mtb bLac sens: 52; UGM FP inh: 1

How did Cc1ccc(OCc2nc(C#N)c(N3CCOCC3)o2)cc1 do in these assays?
PriA SSB inh: 82*

Results for Cc1cccc(C)c1NC(=O)CSc1cccc2cccnc12 ?
PriA SSB inh: 49

Results for Cc1nnc(NC(=O)C2CN(C(=O)COc3ccccc3F)C2)s1 ?
PriA SSB inh: 0

Results for O=C(O)c1ccc(/C=N/NC(=O)c2cc3ccccc3cc2O)cc1 ?
GDH-TPI counter: 41*; Mtb FBA inh: -8; Rv3671c inh: 12; Mtb bLac sens: 2; UGM FP inh: 1

How did CCc1cc(=O)[nH]c(-n2ncc(C(=O)O)c2C)n1 do in these assays?
PriA SSB inh: -7

What do the screens show for `O=C(Nc1cccc2ccccc12)ON=C1CCCCC1`?
GDH-TPI counter: -4; Mtb FBA inh: 116*; PriA SSB inh: 7

What do the screens show for `O=C(c1ccsc1)N1CCN(c2cc3c(nn2)CCCC3)CC1`?
PriA SSB inh: -8
